# Laboratory results taken from PubChem BioAssay AID1159580 (chemical genetic matrix, 2015).
# Out of some 5,500 compounds screened, about 2,000 (36%) were called active. Another 18% or so got no clear call; they are omitted. The list shows a part of the results. Unmarked numbers belong to inactive results. No stated cut-off is given here; in the data, active means normalized growth mostly below about 0.91 (no sharp cut-off); inconclusive means no clear call, values can overlap the other calls; inactive means mostly above about 0.92.
# Assay: chemical genetic growth profiling, strain panel (AID 1159580);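 further: tested at 20 µM; growth read once vehicle control cultures reached saturation at 30 °C; 1 = growth at the plate median or of vehicle wells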
# Details: S. cerevisiae deletion strains, growth OD
# [1] = locus YAL013W, strain DEP1, stronger effect = lower value
# [2] = locus YBR229C, strain ROT2, stronger effect = lower value
# [3] = locus YDL101C, strain DUN1, stronger effect = lower value
# [4] = locus YDL134C, strain PPH21, stronger effect = lower value
# [5] = locus YDR150W, strain NUM1, stronger effect = lower value
# [6] = locus YEL061C, strain CIN8, stronger effect = lower value
# [7] = locus YGR078C, strain PAC10, stronger effect = lower value
# [8] = locus YHR030C, strain SLT2, stronger effect = lower value
# [9] = locus YHR087W, strain rtc3, stronger effect = lower value
# [10] = locus YJR043C, strain POL32, stronger effect = lower value
# [11] = locus YJR075W, strain HOC1, stronger effect = lower value
# [12] = locus YLR039C, strain RIC1, stronger effect = lower value
# [13] = locus YLR058C, strain SHM2 (second series), stronger effect = lower value
# [14] = locus YLR085C, strain ARP6, stronger effect = lower value
# [15] = locus YLR262C, strain YPT6, stronger effect = lower value
# [16] = locus YML094W, strain GIM5, stronger effect = lower value
# [17] = locus YMR219W, strain ESC1, stronger effect = lower value
# [18] = locus YMR263W, strain SAP30, stronger effect = lower value
# [19] = locus YNL153C, strain GIM3, stronger effect = lower value
# [20] = locus YNL298W, strain CLA4 (second series), stronger effect = lower value
# [21] = locus YNL322C, strain KRE1, stronger effect = lower value
# [22] = locus YNR030W, strain Alg12, stronger effect = lower value
# [23] = locus YPL055C, strain LGE1, stronger effect = lower value
# [24] = locus YPL241C, strain CIN2, stronger effect = lower value
# [25] = locus YPR135W, strain CTF4, stronger effect = lower value
smiles,measurement,setting,value
COC(=O)/C(=C/N(C)C)Sc1cc(C)c(Cl)cc1Cl,normalized growth,[1],0.945
same,normalized growth,[2],0.968
same,normalized growth,[3],1.01
same,normalized growth,[4],0.983
same,normalized growth,[5],0.958
same,normalized growth,[6],0.951
same,normalized growth,[7],0.979
same,normalized growth,[8],0.296 (active)
same,normalized growth,[9],0.939
same,normalized growth,[10],0.983
same,normalized growth,[11],0.935
same,normalized growth,"locus YKL190W, strain CNB1, stronger effect = lower value",0.91 (active)
same,normalized growth,[12],0.622 (active)
same,normalized growth,[13],0.939
same,normalized growth,[14],0.91
same,normalized growth,[15],0.587 (active)
same,normalized growth,[16],0.914
same,normalized growth,[17],0.959
same,normalized growth,[18],0.946
same,normalized growth,[19],0.992
same,normalized growth,[20],0.925
same,normalized growth,[21],0.933 (active)
same,normalized growth,[22],0.942
same,normalized growth,"locus YOL006C, strain TOP1, stronger effect = lower value",0.978
same,normalized growth,[23],0.922
same,normalized growth,[24],0.947
same,normalized growth,[25],0.747
Cc1ccc2nc(-c3ccc(Cl)cc3)cn2c1,normalized growth,"locus YAR019C, strain CDC15, stronger effect = lower value",0.961
same,normalized growth,"locus YBL105C, strain PKC1, stronger effect = lower value",0.97
same,normalized growth,"locus YBR135W, strain CKS1, stronger effect = lower value",0.968
same,normalized growth,"locus YBR136W, strain MEC1, stronger effect = lower value",0.968
same,normalized growth,"locus YBR160W, strain CDC28, stronger effect = lower value",0.954
same,normalized growth,"locus YDL017W, strain CDC7, stronger effect = lower value",0.964
same,normalized growth,"locus YDL028C, strain MPS1, stronger effect = lower value",0.974
same,normalized growth,[3],0.969
same,normalized growth,"locus YDL108W, strain KIN28, stronger effect = lower value",0.971
same,normalized growth,"locus YDL132W, strain cdc53, stronger effect = lower value",0.962
same,normalized growth,"locus YDL214C, strain PRR2, stronger effect = lower value",0.95
same,normalized growth,"locus YDR052C, strain DBF4, stronger effect = lower value",0.972
same,normalized growth,"locus YDR054C, strain cdc34, stronger effect = lower value",0.949
same,normalized growth,"locus YDR226W, strain ADK1, stronger effect = lower value",0.959
same,normalized growth,"locus YDR477W, strain SNF1, stronger effect = lower value",0.933
same,normalized growth,"locus YER123W, strain YCK3, stronger effect = lower value",0.89
same,normalized growth,"locus YER133W, strain GLC7, stronger effect = lower value",0.923
same,normalized growth,"locus YFL009W, strain cdc4, stronger effect = lower value",0.967
same,normalized growth,"locus YFL029C, strain CAK1, stronger effect = lower value",0.956
same,normalized growth,"locus YFR003C, strain YPI1, stronger effect = lower value",0.97
same,normalized growth,"locus YFR019W, strain FAB1, stronger effect = lower value",0.944
same,normalized growth,"locus YFR028C, strain CDC14, stronger effect = lower value",0.958
same,normalized growth,"locus YGR040W, strain KSS1, stronger effect = lower value",0.911
same,normalized growth,"locus YGR052W, strain FMP48, stronger effect = lower value",0.974
same,normalized growth,"locus YGR092W, strain DBF2, stronger effect = lower value",0.903
same,normalized growth,[8],0.889
same,normalized growth,"locus YHR079C, strain IRE1, stronger effect = lower value",0.936
same,normalized growth,"locus YHR082C, strain KSP1, stronger effect = lower value",1
same,normalized growth,"locus YHR205W, strain SCH9, stronger effect = lower value",0.966
same,normalized growth,"locus YIL147C, strain SLN1, stronger effect = lower value",0.975
same,normalized growth,"locus YJL095W, strain BCK1, stronger effect = lower value",0.948
same,normalized growth,"locus YJL128C, strain PBS2, stronger effect = lower value",0.966
same,normalized growth,"locus YJL157C, strain FAR1, stronger effect = lower value",0.92
same,normalized growth,"locus YJR016C, strain ILV3, stronger effect = lower value",0.97
same,normalized growth,"locus YJR066W, strain TOR1 (second series), stronger effect = lower value",0.937
same,normalized growth,"locus YJR066W, strain TOR1, stronger effect = lower value",0.953
same,normalized growth,"locus YKL048C, strain ELM1, stronger effect = lower value",0.956
same,normalized growth,"locus YKL067W, strain YNK1, stronger effect = lower value",0.936
same,normalized growth,"locus YKL101W, strain HSL1, stronger effect = lower value",0.953
same,normalized growth,"locus YKL193C, strain SDS22, stronger effect = lower value",0.961
same,normalized growth,"locus YKL203C, strain TOR2, stronger effect = lower value",0.97
same,normalized growth,"locus YLR113W, strain HOG1, stronger effect = lower value",0.906
same,normalized growth,"locus YLR133W, strain CKI1, stronger effect = lower value",0.953
same,normalized growth,"locus YLR403W, strain SFP1, stronger effect = lower value",0.93
same,normalized growth,"locus YML070W, strain DAK1, stronger effect = lower value",0.91
same,normalized growth,"locus YMR001C, strain CDC5, stronger effect = lower value",0.965
same,normalized growth,"locus YMR205C, strain PFK2 (second series), stronger effect = lower value",0.952
same,normalized growth,"locus YMR277W, strain FCP1, stronger effect = lower value",0.961
same,normalized growth,"locus YNL006W, strain LST8, stronger effect = lower value",0.962
same,normalized growth,"locus YNL020C, strain ARK1, stronger effect = lower value",0.946
same,normalized growth,"locus YNL161W, strain CBK1, stronger effect = lower value",0.961
same,normalized growth,"locus YNL183C, strain NPR1, stronger effect = lower value",0.928
same,normalized growth,"locus YNL207W, strain RIO2, stronger effect = lower value",0.97
same,normalized growth,"locus YNL222W, strain SSU72, stronger effect = lower value",0.958
same,normalized growth,"locus YNL307C, strain MCK1 (second series), stronger effect = lower value",0.907
same,normalized growth,"locus YOL078W, strain AVO1, stronger effect = lower value",0.97
same,normalized growth,"locus YOL136C, strain PFK27, stronger effect = lower value",0.921
same,normalized growth,"locus YOR061W, strain CKA2, stronger effect = lower value",0.948
same,normalized growth,"locus YOR119C, strain RIO1, stronger effect = lower value",0.982
same,normalized growth,"locus YOR231W, strain MKK1, stronger effect = lower value",0.884
same,normalized growth,"locus YOR329C, strain SCD5, stronger effect = lower value",0.969
same,normalized growth,"locus YPL031C, strain PHO85, stronger effect = lower value",0.949
same,normalized growth,"locus YPL153C, strain RAD53, stronger effect = lower value",0.899
same,normalized growth,"locus YPL204W, strain HRR25, stronger effect = lower value",0.9
same,normalized growth,"locus YPL209C, strain IPL1, stronger effect = lower value",0.959
same,normalized growth,"locus YPL256C, strain CLN2, stronger effect = lower value",0.909
same,normalized growth,"locus YPR025C, strain CCL1, stronger effect = lower value",0.969
same,normalized growth,"locus YPR106W, strain ISR1, stronger effect = lower value",0.964
same,normalized growth,"locus YPR111W, strain DBF20, stronger effect = lower value",0.96
same,normalized growth,"strain NNK1, stronger effect = lower value",0.986
same,normalized growth,"strain TSCII, stronger effect = lower value",0.959
CC(C)(C)c1ccc(-c2nc(-c3cc(C(C)(C)C)c(O)c(C(C)(C)C)c3)cs2)cc1,normalized growth,[1],1.01
same,normalized growth,[2],1
same,normalized growth,"locus YCL061C, strain MRC1, stronger effect = lower value",1.03
same,normalized growth,[3],1.02
same,normalized growth,[4],1.02
same,normalized growth,[5],0.912
same,normalized growth,[6],1.03
same,normalized growth,[7],1.02
same,normalized growth,[8],1.09
same,normalized growth,[9],1.01
same,normalized growth,"locus YJL187C, strain SWE1, stronger effect = lower value",1.01
same,normalized growth,[10],1.01
same,normalized growth,[11],1.03
same,normalized growth,[12],1.08
same,normalized growth,[13],1.01
same,normalized growth,[14],1.21
same,normalized growth,[15],1.04
same,normalized growth,[16],1.03
same,normalized growth,[17],1.01
same,normalized growth,[18],0.947
same,normalized growth,[19],0.988
same,normalized growth,[20],1.05
same,normalized growth,[21],1.01
same,normalized growth,[22],1.03
same,normalized growth,[23],1.17
same,normalized growth,[24],1.13
same,normalized growth,[25],1.07
